The values below come from PubChem BioAssay (NCATS).

Records with an inconclusive call do not appear. Entries that show only a call come without a potency. The source made the active and inactive calls. The call rests on the fitted dose curve; in most records, active means well fitted curve in the direction sought with a large enough effect; inconclusive means small, poorly fitted or top-dose-only effect, or another doubt; inactive means no such curve, though single readings can be large; an effect the other way counts as inactive or inconclusive.
Further: nearly all actives have a fitted effect of over 35% in size.
Potency means the concentration at half of the fitted maximal effect.

A short description of the first assay: Quantitative highthroughput screen to assess conditional lethalithy of NOMO1 cells grown in Human Plasma-Like Medium with dialyzed fetal bovine serum (HPLM+ds) (AID 1963878). Conditions: NOMO1 AML cells in HPLM+ds, CellTiter-Glo viability, 48 h; series mostly up to 45.8 µM. In outline: (§1)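 Each medium arm—HPLM with 10% dialyzed FBS, or RPMI1640 with 5 mM glucose and 10% untreated or dialyzed FBS—was screened against an 11-point, 3-fold compound titration for 48 h at 37 °C, with CellTiter-Glo luminescence as endpoint.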
Consider `CC(C)c1noc(N2CCC(COc3ccc(-c4ccc(S(C)(=O)=O)cc4)nc3)CC2)n1`, for which the Potency result was “inactive”.

Take `CS(=O)(=O)c1ccc([C@@H](O)[C@@H](CO)NC(=O)C(Cl)Cl)cc1`: the Potency result was “inactive”.

As for `CCNC(=O)Nc1ccc(Oc2ncnc(N)c2C=NOC)cc1Cl`, the Potency entry was “inactive”.

Regarding `O=C(NC[C@H](O)CN1CCc2ccccc2C1)c1cc(NC2COC2)ncn1`, the Potency entry is “inactive”.

As for `CCN(CC)CC#CCOC(=O)C(O)(c1ccccc1)C1CCCCC1` (centres undefined), the Potency result is “inactive”.

For the compound `CNC(=O)c1ccc(-c2cnc3ncc(Cc4ccc5ncccc5c4)n3n2)cc1F`, the Potency entry is “inactive”.

For `O=c1c(-c2ccc(O)cc2)coc2cc(OC3O[C@H](CO)[C@H](O)[C@H](O)[C@H]3O)cc(O)c12` (some centres undefined), the Potency result was “inactive”.

`NNc1nncc2ccccc12`: the Potency entry is “inactive”.

Take `Nc1ccn(C2CO[C@H](CO)O2)c(=O)n1` (some centres undefined): the Potency entry was “inactive”.

`CC(=O)NC[C@H]1CN(c2ccc(N3CCOCC3)c(F)c2)C(=O)O1`: the Potency entry was “inactive”.

Turning to `COc1ccc([C@@H]2CC(=O)c3c(O)cc(O[C@@H]4O[C@H](CO[C@@H]5O[C@@H](C)[C@H](O)[C@@H](O)[C@@H]5O)[C@@H](O)[C@H](O)[C@@H]4O)cc3O2)cc1O`, the Potency entry was “inactive”.

As to `N#C[C@H]1C[C@H]2C[C@@H]2N1C(=O)[C@@H](N)C12CC3CC(CC(O)(C3)C1)C2`, the Potency is 10.5 µM (active).

As to `O=c1[nH]cc(F)c(=O)[nH]1`, the Potency is 10.5 µM (active).

`CSc1cccc(Nc2ncc3cc(-c4c(Cl)cccc4Cl)c(=O)n(C)c3n2)c1`: the Potency entry was “inactive”.

A further assay can be described thus: Quantitative highthroughput screen to assess conditional lethalithy of P12 Ichikawa cells grown in Human Plasma-Like Medium with dialyzed fetal bovine serum (HPLM+ds) (AID 1963879). To be noted: ATP luminescence, 48 h; Potency: viability; series mostly up to 45.8 µM. In outline:
as §1
For the compound `CCOc1cc(C(=O)Nc2ccc(Cl)c(-c3nc4ccccc4[nH]3)c2)cc(OCC)c1OCC`, the Potency result was “inactive”.

As for `CC(C)c1noc(N2CCC(COc3ccc(-c4ccc(S(C)(=O)=O)cc4)nc3)CC2)n1`, the Potency entry is “inactive”.

In the case of `CS(=O)(=O)c1ccc([C@@H](O)[C@@H](CO)NC(=O)C(Cl)Cl)cc1`, the Potency result was “inactive”.

As to `CCOC(=O)N1CCN([N+]([O-])=NOc2ccc([N+](=O)[O-])cc2C#N)CC1`, the Potency was 1.05 µM (active).

On to `CCNC(=O)Nc1ccc(Oc2ncnc(N)c2C=NOC)cc1Cl`, for which the Potency result was “inactive”.

For `O=C(NC[C@H](O)CN1CCc2ccccc2C1)c1cc(NC2COC2)ncn1`, the Potency entry is “inactive”.

For `CNC(=O)c1ccc(-c2cnc3ncc(Cc4ccc5ncccc5c4)n3n2)cc1F`, the Potency entry was “inactive”.

As to `COc1ccc(CCN2CCN(CCCc3ccccc3)CC2)cc1OC`, the Potency result is “inactive”.

`CC(S)C(=O)NCC(=O)O` (centres undefined): the Potency entry was “inactive”.

As for `O=c1c(-c2ccc(O)cc2)coc2cc(OC3O[C@H](CO)[C@H](O)[C@H](O)[C@H]3O)cc(O)c12` (some centres undefined), the Potency result is “inactive”.

Take `NNc1nncc2ccccc12`: the Potency result was “inactive”.

As to `Nc1ccn(C2CO[C@H](CO)O2)c(=O)n1` (some centres undefined), the Potency entry was “inactive”.

For `CC(=O)NC[C@H]1CN(c2ccc(N3CCOCC3)c(F)c2)C(=O)O1`, the Potency entry is “inactive”.

Consider `COc1ccc([C@@H]2CC(=O)c3c(O)cc(O[C@@H]4O[C@H](CO[C@@H]5O[C@@H](C)[C@H](O)[C@@H](O)[C@@H]5O)[C@@H](O)[C@H](O)[C@@H]4O)cc3O2)cc1O`, for which the Potency entry is “inactive”.

Take `O=C(NCCO[N+](=O)[O-])c1cccnc1`: the Potency result was “inactive”.

For `N#C[C@H]1C[C@H]2C[C@@H]2N1C(=O)[C@@H](N)C12CC3CC(CC(O)(C3)C1)C2`, the Potency result was “inactive”.

`O=c1[nH]cc(F)c(=O)[nH]1`: the Potency is 8.33 µM (active).

With `COc1nccc(-c2c(-c3ccc(F)cc3)ncn2C2CCC(O)CC2)n1` (centres undefined), the Potency entry was “inactive”.

With `CSc1cccc(Nc2ncc3cc(-c4c(Cl)cccc4Cl)c(=O)n(C)c3n2)c1`, the Potency entry was “inactive”.

Consider `COc1cc(Nc2ncc3c(n2)-c2ccc(Cl)cc2C(c2c(F)cccc2OC)=NC3)ccc1C(=O)O`, for which the Potency was 0.0743 µM (active).

Another assay in a line: Quantitative highthroughput screen to assess conditional lethalithy of P12 Ichikawa cells grown in RPMI1640 with dialyzed fetal bovine serum (RPMI+ds) (AID 1963880). To be noted: ATP luminescence, 48 h; Potency: P12-Ichikawa viability; series mostly up to 45.8 µM. In outline:
as §1
For `CC(C)c1noc(N2CCC(COc3ccc(-c4ccc(S(C)(=O)=O)cc4)nc3)CC2)n1`, the Potency result is “inactive”.

Take `CCOC(=O)N1CCN([N+]([O-])=NOc2ccc([N+](=O)[O-])cc2C#N)CC1`: the Potency was 1.05 µM (active).

As for `CCNC(=O)Nc1ccc(Oc2ncnc(N)c2C=NOC)cc1Cl`, the Potency result is “inactive”.

For the compound `O=C(NC[C@H](O)CN1CCc2ccccc2C1)c1cc(NC2COC2)ncn1`, the Potency result is “inactive”.

Regarding `CCN(CC)CC#CCOC(=O)C(O)(c1ccccc1)C1CCCCC1` (centres undefined), the Potency entry was “inactive”.

`CNC(=O)c1ccc(-c2cnc3ncc(Cc4ccc5ncccc5c4)n3n2)cc1F`: the Potency entry is “inactive”.

For `COc1ccc(CCN2CCN(CCCc3ccccc3)CC2)cc1OC`, the Potency result was “inactive”.

With `CC(S)C(=O)NCC(=O)O` (centres undefined), the Potency result was “inactive”.

Consider `O=c1c(-c2ccc(O)cc2)coc2cc(OC3O[C@H](CO)[C@H](O)[C@H](O)[C@H]3O)cc(O)c12` (some centres undefined), for which the Potency result is “inactive”.

For the compound `NNc1nncc2ccccc12`, the Potency entry is “inactive”.

Turning to `COc1ccc([C@@H]2CC(=O)c3c(O)cc(O[C@@H]4O[C@H](CO[C@@H]5O[C@@H](C)[C@H](O)[C@@H](O)[C@@H]5O)[C@@H](O)[C@H](O)[C@@H]4O)cc3O2)cc1O`, the Potency entry was “inactive”.

Take `O=C(NCCO[N+](=O)[O-])c1cccnc1`: the Potency entry was “inactive”.

Regarding `N#C[C@H]1C[C@H]2C[C@@H]2N1C(=O)[C@@H](N)C12CC3CC(CC(O)(C3)C1)C2`, the Potency entry was “inactive”.

As for `O=c1[nH]cc(F)c(=O)[nH]1`, the Potency is 10.5 µM (active).

Consider `CSc1cccc(Nc2ncc3cc(-c4c(Cl)cccc4Cl)c(=O)n(C)c3n2)c1`, for which the Potency entry is “inactive”.
